The values below come from ChEMBL document CHEMBL1961873, “Compounds: GSK PKIS; Assays: Nanosyn kinase panel” (2012).

Assay [1] addresses High affinity nerve growth factor receptor (Homo sapiens) (UniProt P04629). To be noted: at 1 µM.
Assay [2] concerns the target BDNF/NT-3 growth factors receptor (Homo sapiens) (UniProt Q16620). The conditions noted are these: at 0.1 µM.
Assay [3] has the same target. To be noted: at 1 µM.
Assay [4] deals with NT-3 growth factor receptor (Homo sapiens) (UniProt Q16288). To be noted: at 0.1 µM.
Assay [5] shares this target. To be noted: at 1 µM.
The target of assay [6] is T1, Tyrosine-protein kinase TXK (Homo sapiens) (UniProt P42681).
T1 sequence (whole entry): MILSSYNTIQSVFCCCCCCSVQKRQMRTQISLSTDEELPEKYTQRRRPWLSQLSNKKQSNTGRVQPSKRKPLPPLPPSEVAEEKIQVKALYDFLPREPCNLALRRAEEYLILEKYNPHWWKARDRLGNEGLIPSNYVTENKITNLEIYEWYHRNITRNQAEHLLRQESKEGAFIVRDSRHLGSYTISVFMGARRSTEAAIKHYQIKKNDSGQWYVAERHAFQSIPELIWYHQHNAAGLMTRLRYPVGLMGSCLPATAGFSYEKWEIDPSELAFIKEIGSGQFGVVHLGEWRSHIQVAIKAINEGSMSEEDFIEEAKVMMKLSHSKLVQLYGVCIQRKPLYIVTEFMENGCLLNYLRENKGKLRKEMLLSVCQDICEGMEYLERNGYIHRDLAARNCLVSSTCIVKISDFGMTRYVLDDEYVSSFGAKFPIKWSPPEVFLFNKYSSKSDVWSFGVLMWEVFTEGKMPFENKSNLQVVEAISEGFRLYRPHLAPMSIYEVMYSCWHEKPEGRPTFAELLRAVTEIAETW
The conditions noted are these: at 0.1 µM.

Assay [7] addresses T1, Tyrosine-protein kinase TXK (Homo sapiens). To be noted: at 1 µM.
Assay [8] deals with Non-receptor tyrosine-protein kinase TYK2 (Homo sapiens) (UniProt P29597). The conditions noted are these: at 0.1 µM.
Assay [9] deals with T2, Dual specificity protein kinase TTK (Homo sapiens) (UniProt P33981).
T2 sequence (whole entry): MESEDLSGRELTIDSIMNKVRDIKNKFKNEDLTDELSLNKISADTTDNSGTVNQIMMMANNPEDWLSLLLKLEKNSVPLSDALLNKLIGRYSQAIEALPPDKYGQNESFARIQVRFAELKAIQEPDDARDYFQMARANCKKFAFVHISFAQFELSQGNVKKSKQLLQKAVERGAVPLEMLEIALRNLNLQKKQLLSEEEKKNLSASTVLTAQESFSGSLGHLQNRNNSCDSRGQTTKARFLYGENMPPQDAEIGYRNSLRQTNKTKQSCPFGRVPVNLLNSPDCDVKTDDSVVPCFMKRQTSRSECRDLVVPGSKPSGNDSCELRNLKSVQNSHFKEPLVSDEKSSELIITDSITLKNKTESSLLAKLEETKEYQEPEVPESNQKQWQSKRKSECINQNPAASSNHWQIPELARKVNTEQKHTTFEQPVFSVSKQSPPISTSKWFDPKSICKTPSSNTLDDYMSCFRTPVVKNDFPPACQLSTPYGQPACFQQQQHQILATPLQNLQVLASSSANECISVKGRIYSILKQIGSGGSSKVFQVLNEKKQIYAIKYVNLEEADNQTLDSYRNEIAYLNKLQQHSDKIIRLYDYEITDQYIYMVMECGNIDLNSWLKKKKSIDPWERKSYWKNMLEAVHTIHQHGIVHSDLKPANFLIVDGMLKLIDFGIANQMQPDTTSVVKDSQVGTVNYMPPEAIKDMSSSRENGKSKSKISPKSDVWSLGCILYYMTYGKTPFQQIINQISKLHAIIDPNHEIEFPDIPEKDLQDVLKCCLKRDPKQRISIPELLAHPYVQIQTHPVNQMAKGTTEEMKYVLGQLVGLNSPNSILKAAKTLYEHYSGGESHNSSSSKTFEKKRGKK
The conditions noted are these: at 1 µM.

The target of assay [10] is T3, Aurora kinase A (Homo sapiens) (UniProt O14965).
T3 sequence (whole entry): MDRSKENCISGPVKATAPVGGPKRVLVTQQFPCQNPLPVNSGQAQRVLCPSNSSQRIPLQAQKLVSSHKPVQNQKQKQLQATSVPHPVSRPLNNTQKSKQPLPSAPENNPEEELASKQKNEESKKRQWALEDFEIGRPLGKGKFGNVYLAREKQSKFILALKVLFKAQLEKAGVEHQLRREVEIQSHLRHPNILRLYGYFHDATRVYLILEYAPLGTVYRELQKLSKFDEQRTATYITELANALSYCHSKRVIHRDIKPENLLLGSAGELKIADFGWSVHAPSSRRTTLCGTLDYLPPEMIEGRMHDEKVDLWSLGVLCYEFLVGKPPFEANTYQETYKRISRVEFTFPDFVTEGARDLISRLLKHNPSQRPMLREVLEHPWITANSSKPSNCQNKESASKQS
To be noted: at 0.1 µM.

Assay [11] addresses T3, Aurora kinase A (Homo sapiens). The conditions noted are these: at 1 µM.
The target in assay [12] is Aurora kinase B (Homo sapiens) (UniProt Q96GD4). The conditions noted are these: at 0.1 µM.
For assay [13] the target is unchanged. The conditions noted are these: at 1 µM.
In assay [14] the target is T4, Aurora kinase C (Homo sapiens) (UniProt Q9UQB9).
T4 sequence (whole entry): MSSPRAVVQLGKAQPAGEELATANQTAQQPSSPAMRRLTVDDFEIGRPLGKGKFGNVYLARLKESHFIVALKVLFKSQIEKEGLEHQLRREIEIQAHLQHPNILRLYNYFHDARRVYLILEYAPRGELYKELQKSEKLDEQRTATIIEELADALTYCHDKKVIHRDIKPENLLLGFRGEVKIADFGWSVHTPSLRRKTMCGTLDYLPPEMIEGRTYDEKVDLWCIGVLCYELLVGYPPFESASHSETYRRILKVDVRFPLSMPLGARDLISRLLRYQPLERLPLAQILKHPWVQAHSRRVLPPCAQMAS
To be noted: at 0.1 µM.

For assay [15], the target named is T4, Aurora kinase C (Homo sapiens). To be noted: at 1 µM.
For assay [16], the target named is Serine/threonine-protein kinase 10 (Homo sapiens) (UniProt O94804). The conditions noted are these: at 0.1 µM.
Assay [17] shares this target. To be noted: at 1 µM.
In assay [18] the target is T5, Mitogen-activated protein kinase kinase kinase kinase 2 (Homo sapiens) (UniProt Q12851).
T5 sequence (whole entry): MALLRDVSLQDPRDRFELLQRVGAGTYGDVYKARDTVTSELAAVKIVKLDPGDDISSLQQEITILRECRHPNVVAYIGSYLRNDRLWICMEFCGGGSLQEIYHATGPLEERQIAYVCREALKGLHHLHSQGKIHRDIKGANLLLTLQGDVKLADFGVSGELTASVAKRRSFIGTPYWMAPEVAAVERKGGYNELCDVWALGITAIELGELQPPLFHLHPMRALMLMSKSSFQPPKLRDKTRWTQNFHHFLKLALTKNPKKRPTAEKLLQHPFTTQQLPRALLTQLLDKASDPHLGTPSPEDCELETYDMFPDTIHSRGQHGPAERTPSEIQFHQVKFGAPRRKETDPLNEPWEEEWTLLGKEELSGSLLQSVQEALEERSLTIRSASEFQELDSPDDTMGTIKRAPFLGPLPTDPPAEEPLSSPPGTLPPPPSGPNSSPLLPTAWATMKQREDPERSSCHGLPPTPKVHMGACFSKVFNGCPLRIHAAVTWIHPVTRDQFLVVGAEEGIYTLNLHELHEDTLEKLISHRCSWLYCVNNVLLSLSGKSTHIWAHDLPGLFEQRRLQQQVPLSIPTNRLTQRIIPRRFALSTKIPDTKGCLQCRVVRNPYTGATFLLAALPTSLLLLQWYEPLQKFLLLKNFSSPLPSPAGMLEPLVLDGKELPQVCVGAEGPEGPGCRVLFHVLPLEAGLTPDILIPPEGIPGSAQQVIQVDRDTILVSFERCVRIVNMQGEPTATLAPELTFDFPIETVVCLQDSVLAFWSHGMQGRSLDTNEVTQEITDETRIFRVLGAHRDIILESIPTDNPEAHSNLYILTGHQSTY
To be noted: at 0.1 µM.

Assay [19] deals with T5, Mitogen-activated protein kinase kinase kinase kinase 2 (Homo sapiens). To be noted: at 1 µM.
For assay [20], the target named is Mitogen-activated protein kinase kinase kinase kinase 4 (Homo sapiens) (UniProt O95819). The conditions noted are these: at 0.1 µM.
Chain of Mitogen-activated protein kinase kinase kinase kinase 4 (Homo sapiens) (O95819 2-1239 limits assumed): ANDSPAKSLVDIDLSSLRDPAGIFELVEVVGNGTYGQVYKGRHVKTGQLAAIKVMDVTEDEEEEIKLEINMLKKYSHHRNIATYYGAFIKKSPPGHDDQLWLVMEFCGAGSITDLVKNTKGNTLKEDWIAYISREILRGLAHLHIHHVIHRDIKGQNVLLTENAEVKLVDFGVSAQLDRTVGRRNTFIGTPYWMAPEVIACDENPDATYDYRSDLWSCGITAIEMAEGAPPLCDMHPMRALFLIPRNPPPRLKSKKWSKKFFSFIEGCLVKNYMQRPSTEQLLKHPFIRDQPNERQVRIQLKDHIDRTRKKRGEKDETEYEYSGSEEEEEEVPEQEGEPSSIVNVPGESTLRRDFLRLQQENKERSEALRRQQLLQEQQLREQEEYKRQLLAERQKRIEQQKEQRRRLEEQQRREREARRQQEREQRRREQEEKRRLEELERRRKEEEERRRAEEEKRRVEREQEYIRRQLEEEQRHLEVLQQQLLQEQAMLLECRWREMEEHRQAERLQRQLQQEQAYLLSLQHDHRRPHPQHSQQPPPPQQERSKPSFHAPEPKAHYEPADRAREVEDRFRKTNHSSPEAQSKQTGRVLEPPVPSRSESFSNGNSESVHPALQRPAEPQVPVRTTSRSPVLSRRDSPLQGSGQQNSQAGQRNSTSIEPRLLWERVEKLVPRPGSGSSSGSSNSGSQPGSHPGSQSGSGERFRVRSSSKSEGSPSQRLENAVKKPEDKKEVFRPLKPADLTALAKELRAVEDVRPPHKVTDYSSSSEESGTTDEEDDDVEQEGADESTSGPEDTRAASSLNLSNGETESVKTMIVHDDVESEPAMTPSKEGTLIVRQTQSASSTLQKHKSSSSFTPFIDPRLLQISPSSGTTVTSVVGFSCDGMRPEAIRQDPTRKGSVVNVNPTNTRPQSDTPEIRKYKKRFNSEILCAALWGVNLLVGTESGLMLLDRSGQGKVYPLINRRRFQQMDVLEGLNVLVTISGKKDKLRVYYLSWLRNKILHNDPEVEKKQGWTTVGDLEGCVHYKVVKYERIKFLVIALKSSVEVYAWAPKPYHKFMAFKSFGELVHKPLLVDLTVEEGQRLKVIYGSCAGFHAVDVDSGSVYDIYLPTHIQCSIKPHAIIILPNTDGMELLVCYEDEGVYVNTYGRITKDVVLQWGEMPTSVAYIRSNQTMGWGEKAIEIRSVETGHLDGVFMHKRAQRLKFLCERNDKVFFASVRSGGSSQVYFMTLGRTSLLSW

Chain of BDNF/NT-3 growth factors receptor (Homo sapiens) (Q16620 32-822 limits assumed): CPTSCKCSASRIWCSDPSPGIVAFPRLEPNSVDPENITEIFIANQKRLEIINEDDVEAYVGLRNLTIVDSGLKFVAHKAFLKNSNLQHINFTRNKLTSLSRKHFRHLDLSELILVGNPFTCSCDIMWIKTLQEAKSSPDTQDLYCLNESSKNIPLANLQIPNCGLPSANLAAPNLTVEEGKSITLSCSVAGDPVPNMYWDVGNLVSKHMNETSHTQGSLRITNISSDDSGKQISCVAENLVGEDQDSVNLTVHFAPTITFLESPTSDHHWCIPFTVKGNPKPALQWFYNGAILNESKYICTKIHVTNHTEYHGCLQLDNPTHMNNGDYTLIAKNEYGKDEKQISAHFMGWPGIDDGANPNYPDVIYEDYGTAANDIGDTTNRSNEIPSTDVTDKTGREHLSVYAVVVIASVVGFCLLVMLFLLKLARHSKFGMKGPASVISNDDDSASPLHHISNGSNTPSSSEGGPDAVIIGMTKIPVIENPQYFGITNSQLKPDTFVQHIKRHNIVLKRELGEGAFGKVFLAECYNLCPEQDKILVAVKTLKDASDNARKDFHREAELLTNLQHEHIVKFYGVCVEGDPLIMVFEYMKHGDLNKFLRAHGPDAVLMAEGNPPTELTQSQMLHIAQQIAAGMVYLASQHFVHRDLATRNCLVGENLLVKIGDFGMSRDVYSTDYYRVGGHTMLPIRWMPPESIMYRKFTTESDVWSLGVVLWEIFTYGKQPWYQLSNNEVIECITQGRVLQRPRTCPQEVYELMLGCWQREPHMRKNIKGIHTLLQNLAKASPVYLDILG
Chain of NT-3 growth factor receptor (Homo sapiens) (Q16288 32-839 limits assumed): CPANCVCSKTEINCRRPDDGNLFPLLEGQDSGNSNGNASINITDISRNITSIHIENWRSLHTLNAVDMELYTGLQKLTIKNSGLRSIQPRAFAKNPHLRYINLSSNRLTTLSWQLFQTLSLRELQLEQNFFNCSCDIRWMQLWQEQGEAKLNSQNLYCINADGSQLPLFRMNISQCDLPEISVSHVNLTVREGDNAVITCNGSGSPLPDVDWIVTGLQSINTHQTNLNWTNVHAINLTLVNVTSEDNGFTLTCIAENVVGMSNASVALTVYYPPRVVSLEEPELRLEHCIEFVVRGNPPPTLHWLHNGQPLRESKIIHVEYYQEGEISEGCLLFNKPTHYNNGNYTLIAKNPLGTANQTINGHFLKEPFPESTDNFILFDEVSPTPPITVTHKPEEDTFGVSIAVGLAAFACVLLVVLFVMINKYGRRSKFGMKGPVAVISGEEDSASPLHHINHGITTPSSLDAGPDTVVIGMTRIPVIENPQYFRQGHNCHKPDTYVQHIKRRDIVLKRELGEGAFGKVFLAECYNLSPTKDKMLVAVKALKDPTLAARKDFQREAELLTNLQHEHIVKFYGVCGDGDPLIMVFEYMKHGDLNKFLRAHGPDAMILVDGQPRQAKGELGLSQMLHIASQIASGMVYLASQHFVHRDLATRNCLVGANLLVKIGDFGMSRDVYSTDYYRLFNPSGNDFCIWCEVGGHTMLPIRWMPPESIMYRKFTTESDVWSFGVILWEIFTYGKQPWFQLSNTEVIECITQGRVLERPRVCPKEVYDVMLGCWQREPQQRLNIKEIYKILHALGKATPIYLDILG
Chain of Non-receptor tyrosine-protein kinase TYK2 (Homo sapiens) (P29597 whole entry): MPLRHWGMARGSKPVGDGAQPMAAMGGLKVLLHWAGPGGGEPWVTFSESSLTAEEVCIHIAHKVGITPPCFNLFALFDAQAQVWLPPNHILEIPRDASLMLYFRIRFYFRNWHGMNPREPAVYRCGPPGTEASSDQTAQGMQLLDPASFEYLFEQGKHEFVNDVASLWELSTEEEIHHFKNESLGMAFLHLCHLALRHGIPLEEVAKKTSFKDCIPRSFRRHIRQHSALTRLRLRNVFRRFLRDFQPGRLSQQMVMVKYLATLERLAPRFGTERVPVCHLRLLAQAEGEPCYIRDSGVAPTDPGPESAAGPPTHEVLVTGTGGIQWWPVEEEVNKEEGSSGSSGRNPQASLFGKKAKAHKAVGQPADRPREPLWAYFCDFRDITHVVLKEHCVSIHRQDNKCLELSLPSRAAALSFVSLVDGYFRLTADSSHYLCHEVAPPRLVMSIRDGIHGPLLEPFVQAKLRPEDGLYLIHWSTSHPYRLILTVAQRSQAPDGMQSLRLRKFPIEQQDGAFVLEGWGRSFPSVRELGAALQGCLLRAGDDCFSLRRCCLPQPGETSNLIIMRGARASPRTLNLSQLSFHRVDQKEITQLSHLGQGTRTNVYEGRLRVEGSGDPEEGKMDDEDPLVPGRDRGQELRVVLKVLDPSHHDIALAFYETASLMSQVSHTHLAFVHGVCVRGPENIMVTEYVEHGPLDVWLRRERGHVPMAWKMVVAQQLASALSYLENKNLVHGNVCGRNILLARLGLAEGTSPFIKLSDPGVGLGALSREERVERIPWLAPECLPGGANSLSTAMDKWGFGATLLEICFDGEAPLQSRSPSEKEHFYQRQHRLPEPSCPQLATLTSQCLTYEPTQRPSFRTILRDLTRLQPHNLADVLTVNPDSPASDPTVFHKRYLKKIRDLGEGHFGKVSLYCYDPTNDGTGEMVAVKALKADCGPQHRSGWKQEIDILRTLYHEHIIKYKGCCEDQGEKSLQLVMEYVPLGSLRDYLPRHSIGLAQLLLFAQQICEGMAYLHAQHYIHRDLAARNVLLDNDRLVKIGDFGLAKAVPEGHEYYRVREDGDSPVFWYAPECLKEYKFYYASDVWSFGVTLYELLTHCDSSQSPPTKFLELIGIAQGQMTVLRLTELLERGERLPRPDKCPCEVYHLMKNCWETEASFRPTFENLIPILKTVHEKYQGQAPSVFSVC
Chain of High affinity nerve growth factor receptor (Homo sapiens) (P04629 33-796 limits assumed): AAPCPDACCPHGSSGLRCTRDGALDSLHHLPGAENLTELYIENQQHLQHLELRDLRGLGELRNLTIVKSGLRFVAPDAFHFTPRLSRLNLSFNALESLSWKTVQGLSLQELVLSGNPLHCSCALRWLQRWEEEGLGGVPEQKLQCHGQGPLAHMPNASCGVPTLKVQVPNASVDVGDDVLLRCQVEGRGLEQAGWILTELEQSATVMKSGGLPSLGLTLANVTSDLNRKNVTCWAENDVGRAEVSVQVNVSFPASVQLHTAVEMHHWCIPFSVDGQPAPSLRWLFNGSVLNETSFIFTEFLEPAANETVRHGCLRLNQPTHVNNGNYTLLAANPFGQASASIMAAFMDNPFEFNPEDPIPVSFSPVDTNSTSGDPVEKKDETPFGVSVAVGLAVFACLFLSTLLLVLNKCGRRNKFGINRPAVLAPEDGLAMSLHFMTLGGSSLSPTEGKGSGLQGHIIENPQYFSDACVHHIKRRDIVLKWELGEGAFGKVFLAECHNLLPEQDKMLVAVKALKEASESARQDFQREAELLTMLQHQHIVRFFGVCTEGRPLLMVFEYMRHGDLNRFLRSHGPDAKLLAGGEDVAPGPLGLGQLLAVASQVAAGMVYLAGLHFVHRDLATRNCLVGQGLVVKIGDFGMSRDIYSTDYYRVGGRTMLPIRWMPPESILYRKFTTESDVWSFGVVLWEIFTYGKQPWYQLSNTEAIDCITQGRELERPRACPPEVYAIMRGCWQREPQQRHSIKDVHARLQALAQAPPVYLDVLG

Regarding `CCn1c(-c2nonc2N)nc2cnc(Oc3cccc(NC(=O)c4ccc(OCCN5CCOCC5)cc4)c3)cc21`, the inhibition was -0.09% in assay [1]; 3.18% in [2]; 0.84% in assay [3]; 2.85% in assay [4]; 2.49% in [5]; 5.3% in assay [6]. The inhibition in assay [7] was 5.82%; in assay [8], -1.13%; in assay [9], 10.2%; in [10], 6.07%; in assay [11] it was 43%; in assay [12] it was 2.17%. Moreover, the inhibition in assay [13] stood at 8.22%; in assay [14] it was 1.52%; in assay [15] it was 4.33%; in [16] it was 3.13%; in assay [17], 9.94%; in assay [18], 0.13%. Further, the values for the inhibition in assay [19] and in assay [20] were -1.08% and 6.11%, respectively.
As to `c1cnn2ncc(-c3ccnc(Nc4ccc5c(c4)OCCO5)n3)c2c1`, the inhibition in assay [1] came to 9.5%; in [2], 5.33%; in assay [3] it was 18.1%; in assay [4] it was 5.54%; in [5], 21.3%; in [6], 4.21%. Also, the inhibition in assay [7] is 17.6%; in assay [8], -1.73%; in assay [9], 35%; in [10] it was 9.49%; in assay [11] it was 85.5%; in [12], 14.4%. Further, the inhibition in assay [13] is 65.2%; in [14], 18.8%; in assay [15] it was 96.8%; in assay [16] it was 5.98%; in [17], 23.8%; in [18], 13.6%. The inhibition in assay [19] was found to be 56.5%; in [20] it was 11.3%.
Take `NS(=O)(=O)c1ccc(N/N=C2\C(=O)Nc3ccc(C(=O)NCCc4c[nH]cn4)cc32)cc1`: the inhibition in assay [1] came to 14.9%; in assay [2], 6.79%; in [3], 31.4%; in assay [4] it was 9.97%; in assay [5] it was 41.8%; in assay [6], 3.49%. The inhibition was 3.55% in [7]; -1.79% in [8]; 71.5% in assay [9]; 3.83% in assay [10]; 41.2% in assay [11]; 6% in assay [12]. Also, the inhibition in assay [13] came to 26.8%; in assay [14], 3.9%; in assay [15] it was 31.5%; in assay [16] it was 3.71%; in assay [17], 8.99%; in assay [18] it was 1.62%. In addition, the inhibition in [19] was found to be 6.59%; in assay [20], 10.5%.
Consider `NC(=O)c1ccc(-c2nc(-c3ccccn3)c(-c3ccc4c(c3)OCO4)[nH]2)cc1`, for which the inhibition was determined as 3.43% in [1]; 1.54% in assay [2]; 0.41% in [3]; 0.44% in assay [4]; 1.77% in [5]; 2.18% in [6]. Further, the inhibition in [7] was 3.28%; in [8], -4.13%; in assay [9], 3.14%; in [10] it was 1.85%; in assay [11], 3.93%; in assay [12], 4.83%. For the same compound, the inhibition in [13] is 4.45%; in [14], 1.68%; in assay [15], -2.72%; in assay [16], 6.27%; in assay [17], 3.54%; in [18], 0.64%. Further, the values for the inhibition in assay [19] and in assay [20] were 2.35% and 1.99%, respectively.
Consider `O=C1NC(=O)C(c2cccc(Cl)c2)=C1Nc1ccc(O)c(Cl)c1`, for which the inhibition was 2.57% in assay [1]; -0.13% in assay [2]; 0.31% in assay [3]; -0.33% in assay [4]; 1.68% in [5]; 2.35% in assay [6]. Further, the inhibition in [7] turned out to be 3.52%; in assay [8] it was 3.26%; in [9], 4.84%; in assay [10], 2.24%; in assay [11] it was 11.1%; in assay [12], 1.17%. The inhibition in assay [13] was determined as 6.09%; in [14], 1.02%; in assay [15], 13.1%; in assay [16], 6.26%; in assay [17] it was 46.3%; in assay [18], 4%. Also, the inhibition in assay [19] turned out to be 21.3%; in assay [20], 1.83%.
Take `NS(=O)(=O)c1cccc(-c2ccc3c(NC(=O)C4CC4)n[nH]c3c2)c1`: the inhibition in assay [1] is 1.21%; in [2] it was 0.07%; in assay [3], 2.04%; in [4] it was 0.11%; in assay [5] it was 3.65%; in [6], -2.48%. Moreover, the inhibition in assay [7] is -2.41%; in assay [8], 0.42%; in [9] it was 2.12%; in assay [10], -1.3%; in [11], 14.4%; in [12] it was 1.82%. The inhibition in [13] was 1.24%; in [14], -1.44%; in [15], 2.43%; in [16] it was 1.33%; in assay [17] it was 7.09%; in assay [18] it was 2.11%. Besides, the inhibition in assay [19] stood at 7.37%; in assay [20], 1.63%.
In the case of `CCn1c(-c2nonc2N)nc2cncc(C(=O)N3CCNCC3)c21`, the inhibition in [1] amounted to 4.86%; in assay [2] it was 3.21%; in assay [3] it was 4.35%; in assay [4], 3.96%; in assay [5], 4.33%; in assay [6] it was 7.08%. Moreover, the inhibition in assay [7] is 5.49%; in [8], -1.93%; in assay [9] it was 12.5%; in assay [10], 5.21%; in assay [11], 2.9%; in assay [12] it was 3.66%. Moreover, the inhibition in [13] was 4.51%; in assay [14], -0.51%; in [15] it was 1.12%; in assay [16], 10.8%; in [17], 8.24%; in [18] it was 1.51%. Besides, the inhibition in assay [19] stood at 2.14%; in [20], 3.11%.

As usually defined, the inhibition is the change of the read-out against control, counted positive when it falls.
